Results as given in PubChem BioAssay AID1159580 (chemical genetic matrix, 2015).
About 2,000 (36%) of roughly 5,500 compounds were called active. Another 18% or so got no clear call; they are omitted. Cut-off read from the data, not from the text of the source: active = normalized growth mostly below about 0.91 (no sharp cut-off); inconclusive = no clear call, values can overlap the other calls; inactive = mostly above about 0.92. Some of the results follow.

Test: chemical genetic growth profiling, strain panel (AID 1159580);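 note: tested at 20 µM; growth read once vehicle control cultures reached saturation at 30 °C; 1 = growth at the plate median or of vehicle wells; lower values mean less growth of the strain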
Conditions: S. cerevisiae deletion strains, growth OD

Measured: normalized growth

Oc1ccc2c3c1O[C@H]1c4[nH]c5c(c4C[C@@]4(O)[C@@H](C2)N(CC2CC2)CC[C@]314)C[C@@]1(O)[C@H]2Cc3ccc(O)c4c3[C@@]1(CCN2CC1CC1)[C@H]5O4
inactive: locus YAL013W, strain DEP1, active compounds read low 0.969 | locus YAL040C, strain CLN3, active compounds read low 1 | locus YCL061C, strain MRC1 (second series), active compounds read low 0.962 | locus YDR363W, strain ESC2, active compounds read low 1.02 | locus YER002W, strain NOP16, active compounds read low 0.996 | locus YGR078C, strain PAC10, active compounds read low 0.986 | locus YMR263W, strain SAP30, active compounds read low 0.982 | locus YMR307W, strain GAS1, active compounds read low 1.03 | locus YNL175C, strain NOP13, active compounds read low 1 | locus YNL197C, strain WHI3, active compounds read low 0.978 | locus YNL224C, strain SQS1, active compounds read low 1 | locus YNL322C, strain KRE1, active compounds read low 0.958 | locus YOR083W, strain WHI5 (second series), active compounds read low 1.01 | locus YPL241C, strain CIN2, active compounds read low 0.968
